# Assay results reported in PubChem BioAssay.
# Active and inactive are the calls of the source.
# Key:
# [1] = small molecules captured by biotinylated probe aFSTL3 – biochemical, small-molecule microarray, fluorescence 635/667, stem cell growth factor project, primary screen (AID 1064); conditions: higher = more signal;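 note: measures binding of the biotinylated anti-FSTL3 antibody to printed compounds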
# [2] = binders from COS7 lysate, DM2A8 probe, primary screen, torsin A project, cell lysate, small-molecule microarray, fluorescence 635/667 (AID 1065); conditions: higher = more signal, COS7 lysate expressing mutant human TOR1A
# [3] = small molecules captured by biotinylated probe aFGF2 – biochemical, small-molecule microarray, fluorescence 635/667, stem cell growth factor project, primary screen (AID 1067); conditions: higher = more signal;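 note: measures binding of biotinylated aFGF2 protein to printed compounds on slides; z-score merges feature fluorescence and signal-to-noise across triplicate slides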
# [4] = small molecules captured by biotinylated probe aFGF10 – biochemical, small-molecule microarray, fluorescence 635/667, stem cell growth factor project, primary screen (AID 1071); conditions: higher = more signal;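 note: score merges 667 nm spot intensity and signal to noise from triplicate slides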
# [5] = target: Neurogenic locus notch homolog protein 2 (Homo sapiens) (UniProt Q04721); assay: small molecules binding Notch2 protein – biochemical, small-molecule microarray, 635 nm fluorescence, stem cell growth factors, primary screen (AID 1073); conditions: higher = more signal
# [6] = target: Pro-neuregulin-1, membrane-bound isoform (Homo sapiens) (UniProt Q02297); assay: small molecules binding neuregulin-1 protein – biochemical, small-molecule microarray, fluorescence 635/667, psychiatric disease protein project, primary screen (AID 1075); conditions: NRG1 binding, 635 nm fluorescence, higher = more signal;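 note: score combines 667 nm spot fluorescence with signal to noise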
# [7] = test system: Neuregulin-1 EGF-like domain; assay: small molecules binding NRG1 EGF domain – biochemical, small-molecule microarray, 635 nm fluorescence, primary screen (AID 1081); conditions: higher = more signal;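 note: binding of the protein to compounds printed on small-molecule microarray slides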
# [8] = FRG1 expression reporter modulators in myotubes – cell-based, C2C12 myotubes, firefly/Renilla luciferase, luminescence, FRG1 inhibition for FSHD, primary screen (AID 1084); conditions: FRG1 promoter luciferase, higher = more signal, called active from +8 up or from −8 down
# [9] = small molecules captured by biotinylated probe aFST – biochemical, small-molecule microarray, fluorescence 635/667, stem cell growth factor project, primary screen (AID 1086); conditions: higher = more signal;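 note: score merges 667 nm fluorescence with signal-to-noise of each printed compound spot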
# [10] = binders of probe aHhip on microarray, primary screen, stem cell growth factor project, biochemical, small-molecule microarray, fluorescence 635/667 (AID 1087); conditions: higher = more signal;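 note: score merges spot fluorescence at 667nm with spot signal to noise ratio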
# [11] = test system: PRMT1 (protein arginine N-methyltransferase 1); assay: small molecules binding arginine methyltransferase PRMT1 – biochemical, small-molecule microarray, 635 nm fluorescence, primary screen (AID 1088); conditions: higher = more signal;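 note: binding of Prmt1 protein to compounds spotted on small-molecule microarray slides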
# [12] = growth effects on S. cerevisiae YJM789 – YJM789 clinical isolate, OD600, 24 h, basal, primary screen (AID 1089); conditions: higher = more signal, called active from +8 up or from −8 down;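 note: growth of clinical yeast isolate S. cerevisiae YJM 789 seeded 1000 cells per well; test concentration not given here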
# [13] = S. pombe growth modifiers, basal conditions – strain 972, OD600, 24 h, no modulator, primary screen (AID 1090);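 note: basal condition with compound alone and no growth modifier present; test concentration not given here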; conditions: S. pombe 972 growth, higher = more signal, called active from +8 up or from −8 down
# [14] = budding yeast growth modifiers under rapamycin – strain BY4716, OD600, 96 h, primary screen (AID 1091); note: test concentration not given here; conditions: S. cerevisiae BY4716 + rapamycin, higher = more signal, called active from +8 up or from −8 down
# [15] = target: Torsin-1A-interacting protein 2 (Homo sapiens) (UniProt Q8NFQ8); assay: small molecules binding lysate-expressed LULL1 – cell lysate, human LULL1 lysate, 635/667 nm fluorescence, primary screen (AID 1092); conditions: small-molecule microarray, hLULL1 lysate binding, 635 nm fluorescence; higher = more signal;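 note: probe is lysate of COS7 cells overexpressing human LULL1; score merges per-feature 667 nm fluorescence with signal-to-noise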
# [16] = optical density change of DRC41 E. coli – strain DRC41, OD650, 24 h, E. coli filamentation project, primary screen (AID 1093);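 note: MC1000 strain lacking acrAB efflux and sulA so SOS filamentation is blocked; test concentration not given here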; conditions: E. coli DRC41 growth, higher = more signal, called active from +8 up or from −8 down
# [17] = probe aLefty2 binding to arrayed compounds – biochemical, biotinylated probe, 635/667 nm fluorescence, primary screen (AID 1094); conditions: small-molecule microarray, higher = more signal;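 note: score merges spot fluorescence near 667 nm with spot signal-to-noise ratio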
# [18] = test system: Noggin (protein binding on small-molecule microarray); assay: small molecules binding Noggin protein – biochemical, 635/667 nm fluorescence, primary screen (AID 1095); conditions: 635 nm fluorescence, higher = more signal;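 note: score merges 667 nm feature fluorescence with signal to noise over triplicate slides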
# [19] = target: Neurogenic locus notch homolog protein 3 (Homo sapiens) (UniProt Q9UM47); assay: small molecules binding NOTCH3 protein – biochemical, 635/667 nm fluorescence, primary screen (AID 1096); conditions: small-molecule microarray, 635 nm fluorescence, higher = more signal
# [20] = probe aEGFR binding to arrayed compounds – biochemical, biotinylated probe, 635/667 nm fluorescence, primary screen (AID 1097); conditions: small-molecule microarray, higher = more signal;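 note: probe is a biotinylated anti-EGFR antibody binding compounds printed on slides; score combines fluorescence near 667 nm and signal to noise of each spot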
# Sequence of Pro-neuregulin-1, membrane-bound isoform (Homo sapiens) (Q02297 whole entry, looked up, the tested form may be a part, canonical isoform): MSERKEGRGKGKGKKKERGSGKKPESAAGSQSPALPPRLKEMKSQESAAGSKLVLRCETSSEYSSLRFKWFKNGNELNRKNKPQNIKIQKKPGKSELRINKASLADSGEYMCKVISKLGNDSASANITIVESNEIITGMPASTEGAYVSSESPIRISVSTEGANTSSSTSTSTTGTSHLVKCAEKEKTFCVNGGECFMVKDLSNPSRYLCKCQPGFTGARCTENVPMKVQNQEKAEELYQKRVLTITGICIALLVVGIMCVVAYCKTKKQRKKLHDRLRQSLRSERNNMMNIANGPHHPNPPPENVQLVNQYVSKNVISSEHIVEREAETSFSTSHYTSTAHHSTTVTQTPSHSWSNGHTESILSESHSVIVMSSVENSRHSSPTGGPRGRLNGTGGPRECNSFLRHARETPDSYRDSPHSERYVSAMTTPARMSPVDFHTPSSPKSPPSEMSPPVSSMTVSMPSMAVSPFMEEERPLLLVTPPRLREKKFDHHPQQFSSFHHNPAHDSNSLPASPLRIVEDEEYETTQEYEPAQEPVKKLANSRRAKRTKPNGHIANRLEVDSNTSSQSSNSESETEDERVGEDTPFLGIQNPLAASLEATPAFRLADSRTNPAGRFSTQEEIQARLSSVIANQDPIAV
# Sequence of Torsin-1A-interacting protein 2 (Homo sapiens) (Q8NFQ8 whole entry, looked up): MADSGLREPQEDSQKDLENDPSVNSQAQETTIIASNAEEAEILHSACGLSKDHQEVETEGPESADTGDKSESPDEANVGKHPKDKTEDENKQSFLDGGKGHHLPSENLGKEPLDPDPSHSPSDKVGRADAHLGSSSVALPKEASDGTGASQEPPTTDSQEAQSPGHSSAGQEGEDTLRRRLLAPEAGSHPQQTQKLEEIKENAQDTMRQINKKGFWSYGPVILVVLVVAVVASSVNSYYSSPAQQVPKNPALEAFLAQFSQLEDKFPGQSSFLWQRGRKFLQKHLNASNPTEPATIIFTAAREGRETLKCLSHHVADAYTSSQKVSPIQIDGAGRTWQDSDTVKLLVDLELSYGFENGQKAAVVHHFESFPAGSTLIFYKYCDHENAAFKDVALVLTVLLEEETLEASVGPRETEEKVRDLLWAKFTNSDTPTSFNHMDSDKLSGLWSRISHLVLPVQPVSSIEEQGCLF
# Sequence of Neurogenic locus notch homolog protein 2 (Homo sapiens) (Q04721 whole entry, looked up, canonical isoform): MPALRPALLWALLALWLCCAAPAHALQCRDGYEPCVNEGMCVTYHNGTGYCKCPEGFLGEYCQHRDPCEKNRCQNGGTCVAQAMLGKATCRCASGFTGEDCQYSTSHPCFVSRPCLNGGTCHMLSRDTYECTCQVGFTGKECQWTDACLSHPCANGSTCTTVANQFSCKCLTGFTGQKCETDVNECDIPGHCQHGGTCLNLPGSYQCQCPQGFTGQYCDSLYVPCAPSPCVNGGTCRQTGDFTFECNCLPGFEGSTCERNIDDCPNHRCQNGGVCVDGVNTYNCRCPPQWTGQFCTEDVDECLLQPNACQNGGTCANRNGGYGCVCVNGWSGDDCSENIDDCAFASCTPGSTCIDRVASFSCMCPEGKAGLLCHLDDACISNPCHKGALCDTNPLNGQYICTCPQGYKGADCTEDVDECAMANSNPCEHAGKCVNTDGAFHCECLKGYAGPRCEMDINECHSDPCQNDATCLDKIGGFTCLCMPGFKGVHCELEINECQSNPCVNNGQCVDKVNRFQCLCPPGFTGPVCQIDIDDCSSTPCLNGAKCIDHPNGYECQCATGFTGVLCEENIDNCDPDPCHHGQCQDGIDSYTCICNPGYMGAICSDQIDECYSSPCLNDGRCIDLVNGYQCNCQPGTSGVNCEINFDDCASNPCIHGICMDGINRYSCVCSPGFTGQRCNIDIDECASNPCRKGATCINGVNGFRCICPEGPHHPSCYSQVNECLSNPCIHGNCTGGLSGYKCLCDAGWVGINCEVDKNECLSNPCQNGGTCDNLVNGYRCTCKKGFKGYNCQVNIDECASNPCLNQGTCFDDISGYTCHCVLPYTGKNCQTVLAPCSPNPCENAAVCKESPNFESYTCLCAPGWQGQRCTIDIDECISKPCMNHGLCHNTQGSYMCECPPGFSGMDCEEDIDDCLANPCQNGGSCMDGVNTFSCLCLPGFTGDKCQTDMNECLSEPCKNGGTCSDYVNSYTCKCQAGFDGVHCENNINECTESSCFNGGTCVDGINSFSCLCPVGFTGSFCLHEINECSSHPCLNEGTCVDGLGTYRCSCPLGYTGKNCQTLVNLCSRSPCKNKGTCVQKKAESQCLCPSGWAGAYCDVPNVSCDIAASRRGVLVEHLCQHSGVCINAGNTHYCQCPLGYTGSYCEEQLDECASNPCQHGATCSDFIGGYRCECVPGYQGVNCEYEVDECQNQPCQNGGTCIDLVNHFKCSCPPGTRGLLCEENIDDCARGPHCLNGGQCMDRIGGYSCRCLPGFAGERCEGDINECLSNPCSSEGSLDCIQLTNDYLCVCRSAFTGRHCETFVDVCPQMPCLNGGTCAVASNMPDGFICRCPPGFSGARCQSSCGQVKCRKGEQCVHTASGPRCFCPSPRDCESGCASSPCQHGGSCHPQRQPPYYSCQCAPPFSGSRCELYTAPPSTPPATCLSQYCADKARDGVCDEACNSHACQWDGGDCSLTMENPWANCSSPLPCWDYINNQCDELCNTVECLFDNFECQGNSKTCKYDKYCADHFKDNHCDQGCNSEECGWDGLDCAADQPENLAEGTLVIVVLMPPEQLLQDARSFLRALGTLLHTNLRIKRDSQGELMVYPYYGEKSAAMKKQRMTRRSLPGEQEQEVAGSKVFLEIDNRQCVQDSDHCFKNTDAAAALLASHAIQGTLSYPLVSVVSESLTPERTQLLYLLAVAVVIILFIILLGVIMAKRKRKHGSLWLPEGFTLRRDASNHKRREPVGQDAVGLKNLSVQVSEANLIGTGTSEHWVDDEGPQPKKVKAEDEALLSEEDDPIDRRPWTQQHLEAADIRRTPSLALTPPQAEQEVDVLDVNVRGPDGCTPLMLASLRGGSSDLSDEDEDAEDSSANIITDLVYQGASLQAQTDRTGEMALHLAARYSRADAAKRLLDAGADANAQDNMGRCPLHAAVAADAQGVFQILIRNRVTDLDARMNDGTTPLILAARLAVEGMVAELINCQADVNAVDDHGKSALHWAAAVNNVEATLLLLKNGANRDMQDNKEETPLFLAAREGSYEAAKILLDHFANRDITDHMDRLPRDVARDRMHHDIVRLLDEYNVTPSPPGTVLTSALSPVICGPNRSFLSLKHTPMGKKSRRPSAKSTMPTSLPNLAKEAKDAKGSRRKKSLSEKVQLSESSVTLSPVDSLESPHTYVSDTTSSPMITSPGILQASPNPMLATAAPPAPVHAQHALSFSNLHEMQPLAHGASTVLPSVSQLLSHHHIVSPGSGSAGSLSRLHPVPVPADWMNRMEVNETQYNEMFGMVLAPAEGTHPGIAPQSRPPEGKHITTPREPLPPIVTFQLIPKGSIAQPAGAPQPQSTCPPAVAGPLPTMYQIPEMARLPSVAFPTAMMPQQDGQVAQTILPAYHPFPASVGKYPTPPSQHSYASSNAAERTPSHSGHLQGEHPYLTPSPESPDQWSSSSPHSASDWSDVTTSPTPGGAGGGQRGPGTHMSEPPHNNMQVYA
Compound,composite z-score [1],composite z-score [2],composite z-score [3],composite z-score [4],composite z-score [5],composite z-score [6],composite z-score [7],z-score [8],composite z-score [9],composite z-score [10],composite z-score [11],z-score [12],z-score [13],z-score [14],composite z-score [15],z-score [16],composite z-score [17],composite z-score [18],composite z-score [19],composite z-score [20]
CN1C(=O)C2C=CC(C(O)c3ccc(F)cc3)N(Nc3ccccc3)C2C1=O (stereo not given),-0.12,-0.286,-0.0222,0.208,1.24,1.35,1.34,-0.604 (inactive),0.862,-0.215,0.225,0.397 (inactive),1.08 (inactive),1.97 (inactive),3.69,-1.2 (inactive),0.085,0.447,1.02,0.0034
O=C1NC(=O)C2C1C=CC(C(O)c1cccc3ccccc13)N2Nc1ccc(Cl)cc1Cl (stereo not given),0.475,-0.974,-0.0752,0.51,1.49,1.53,1,-0.716 (inactive),1.34,-0.0994,0.811,-1.94 (inactive),-0.615 (inactive),2.56 (inactive),3.04,-1.43 (inactive),0.162,-0.339,1.04,0.131
C=CC[C@]1(C(=O)NCCN2CCOCC2)N=C(c2ccc(OCCCO)cc2)O[C@H]1c1ccccc1CN=[N+]=[N-],0.442,1.46,-0.0078,0.333,0.837,0.849,1.23,1.81 (inactive),0.171,0.0338,1.4,-0.0011 (inactive),-1.77 (inactive),-0.744 (inactive),1.64,1.23 (inactive),0.298,0.641,-1.35,0.159
[N-]=[N+]=NCc1ccccc1[C@@H]1OC(c2ccc(OCCCO)cc2)=N[C@]1(CCS(=O)(=O)c1ccccc1)C(=O)NCC(O)CO (stereo not given in full),0.445,0.92,0.067,0.367,1.53,2,1.23,-0.547 (inactive),0.923,-0.0994,1.54,-1.69 (inactive),-0.741 (inactive),0.897 (inactive),3.85,0.171 (inactive),0.267,1,0.832,-0.0435
CO[C@H]1O[C@H](CO)[C@@H](OC(=O)Nc2ccccc2-c2ccccc2)[C@H](OC(=O)Nc2ccc3c(c2)OCO3)[C@H]1OC(=O)Nc1ccc2c(c1)OCO2,-0.0811,0.866,0.0555,0.937,1.47,1.72,1.35,4.93 (inactive),0.601,-0.0618,1.53,1.86 (inactive),1.35 (inactive),7.32 (inactive),3.25,2 (inactive),0.132,0.852,1.12,0.0115
CCOC(=O)C[C@H]1[C@H](OC(=O)c2ccccc2-c2ccccc2)[C@@H](NC(=O)c2ccc(-c3ccccc3)cc2)c2cc(OCCCO)ccc2N1C(=O)c1ccc2ccccc2n1,-0.405,0.286,-0.127,0.754,0.75,0.789,0.849,0.835 (inactive),0.211,-0.145,1.02,0.214 (inactive),0.632 (inactive),0.723 (inactive),1.11,-0.75 (inactive),0.0332,0.427,0.592,0.2
C=C[C@@H](OC)[C@H](OC(=O)Nc1ccc(SC)cc1)c1ccc(O)c(F)c1,0.0213,0.5,-0.0024,0.362,-0.0166,1.25,1.35,3.87 (inactive),0.2,-0.069,1.56,1.05 (inactive),0.123 (inactive),1.65 (inactive),2.58,0.374 (inactive),-0.0654,0.808,0.185,-0.126
CC1CC/C=C\[C@H]2OC34C=CCN(C(C)C)C(=O)[C@H]3N(CCCCCCO)C(=O)[C@@H]4C2C(=O)O1 (stereo not given in full),0.315,-0.671,-0.143,-0.178,-0.357,1.06,0.147,0.286 (inactive),-0.856,-0.304,-1.25,-1.39 (inactive),-0.482 (inactive),-1.27 (inactive),-1.42,2.5 (inactive),-0.136,-0.705,-0.514,-0.237
COCCOC(=O)N1C(=O)[C@@]2(c3cc(C#CC4=CCCCC4)ccc31)[C@H](c1ccc(O)cc1)N1[C@H](c3ccccc3)[C@H](c3ccccc3)OC(=O)[C@H]1[C@@H]2C(=O)N1CCN(c2ncccn2)CC1,0.875,-0.0653,-0.141,-0.164,-1.58,0.576,-0.0176,0.214 (inactive),-0.841,-0.277,0.234,0.358 (inactive),0.371 (inactive),0.58 (inactive),-0.142,-0.737 (inactive),-0.192,-1.1,-0.756,-0.348
CN1C(=O)C2C=CC(C(O)c3cccc(O)c3)N(Nc3ccccc3)C2C1=O (stereo not given),-0.0512,-0.201,0.0121,0.518,0.768,1.9,1.25,0.737 (inactive),0.495,0.0808,-0.0187,0.637 (inactive),1.62 (inactive),1.1 (inactive),0.684,-0.509 (inactive),0.0004,0.215,0.764,-0.0251
